# Rows were chosen to be rich in hits. Some 3.9% of all compounds tested hit in one or more screens of this group.
# D1 agonist: activates the human D1 dopamine receptor; HEK293 T-REx D1 cells, calcium flux, agonist mode; P21728; activation, % at 2 µM; 360,000 tested, 1% active; AID 504660; in the data active = activation above about 30%; note: 0% is about no effect
#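 Tetracycline-induced HEK293 TREx D1 cells, force-coupled to calcium signalling, were dye-loaded with a no-wash calcium kit. Compound was pin-added after a 10 s baseline. Fluorescence was read kinetically at 1 cycle/s for 180 s, with calcium rises flagged as agonism.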
# GALK inhibitor: inhibitors of human galactokinase | 270,000 tested, 0.007% active | AID 1868 | P51570 | Potency, µM (series often up to 57.5 µM), for the others: at the highest dose activity change, negative = inhibition, usual class: inhibitors | Purified GALK, Kinase-Glo residual ATP luminescence; note: potency is the fitted concentration of half-maximal effect; % is set by controls: 0 for no effect and ±100 for the full control effect
#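 The enzyme phosphorylates galactose (100 uM) using ATP (35 uM); inhibition is detected as higher residual ATP, quantified by bioluminescence after 1 h reaction at room temperature, pH 8.0.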
# D1 antagonist: human D1 dopamine receptor antagonism; AID 504652; HEK293 TREx D1 cells, calcium flux, dopamine EC80; stronger effect = lower value; 360,000 tested, 3.2% active; activity change, negative = inhibition, % at 10 µM; in the data active = activity change below about -30%; note: % is set by controls: 0 for no effect and ±100 for the full control effect
#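 HEK293 T-REx cells expressing inducible, force-coupled D1 receptor; no-wash Ca dye, 30–90 min RT. Cmpd → 180 s read at 1 Hz → EC80 DA → 180 s read.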
# USP2a inh: USP2a (human) protease inhibition | 330,000 tested, 0.01% active | USP2 core, Ub-CHOP2 coupled fluorogenic reporter, 485/531 | O75604 | Potency, µM (highest dose often 38.3 µM), inactives show at the top dose activity change, negative = inhibition, hits mostly inhibitors;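 note: potency is the fitted concentration of half-maximal effect; plate controls were DMSO wells for no effect and full inhibition by NEM control for full effect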
# Target sequence (O75604 whole entry, looked up): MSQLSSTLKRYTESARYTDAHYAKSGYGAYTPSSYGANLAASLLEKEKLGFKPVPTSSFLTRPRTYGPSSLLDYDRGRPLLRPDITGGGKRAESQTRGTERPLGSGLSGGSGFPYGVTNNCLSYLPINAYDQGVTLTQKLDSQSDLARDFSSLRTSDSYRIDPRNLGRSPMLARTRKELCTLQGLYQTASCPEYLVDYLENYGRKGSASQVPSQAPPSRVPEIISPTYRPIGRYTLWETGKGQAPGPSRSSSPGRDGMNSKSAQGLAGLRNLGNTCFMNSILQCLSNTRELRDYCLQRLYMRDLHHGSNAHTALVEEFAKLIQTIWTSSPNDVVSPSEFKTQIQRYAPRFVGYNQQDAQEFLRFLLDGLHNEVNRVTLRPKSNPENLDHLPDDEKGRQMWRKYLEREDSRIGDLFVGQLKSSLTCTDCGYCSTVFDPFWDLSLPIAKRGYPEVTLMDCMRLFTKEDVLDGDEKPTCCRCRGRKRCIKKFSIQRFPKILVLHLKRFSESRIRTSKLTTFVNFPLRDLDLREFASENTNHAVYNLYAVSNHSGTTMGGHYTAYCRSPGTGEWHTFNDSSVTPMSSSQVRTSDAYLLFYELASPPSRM
#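 Cell-free coupled assay: 10nM USP2 core preincubated 30min RT with compound in Tris-HCl pH 8.0/CaCl2/CHAPS buffer, then 25nM Ub-CHOP2 and 25nM reporter substrate; fluorescence (Ex 485/Em 531) read after 60min RT, normalized to NEM inhibition, concentration-response curves fitted.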
# Eya2 inh: inhibitors of human Eya2 phosphatase activity; recombinant Eya2, OMFP fluorescence dephosphorylation (OMFP is methylfluorescein phosphate); Potency, µM (doses to about 76.9 µM), without a hit: at the highest dose activity, negative = inhibition, usual class: inhibitors; 330,000 tested, 0.006% active; note: potency is the fitted concentration of half-maximal effect; % is set by controls: 0 for no effect and ±100 for the full control effect
#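 Eya2 protein (added as 0.2 uM solution) was preincubated with compound for 10 min at ambient temperature in 50 mM HEPES pH 7.5, 50 mM NaCl, 5 uM MgCl2, 0.05% BSA, 1 mM DTT. OMFP (added at 50 uM) then reacted 10 min; fluorescence read at 485/525 nm.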
# D1 PAM: potentiators of human D1 dopamine receptor; P21728; HEK293 TREx D1 cells, calcium flux, dopamine EC20 potentiation; potentiation, % at 10 µM; 360,000 tested, 0.036% active; AID 504651; in the data active = potentiation above about 30%; note: 0% is about no effect
# Active calls of the source: *; ? = inconclusive; . = not tested or not shown; ! = not confirmed by another sample. Unless noted, calls come from the whole dose curve; as a rule, active = well fitted inhibition curve with a large enough effect; inconclusive = small, poorly fitted or top-dose-only effect, or effect the other way; inactive = flat fitted curve, though single readings scatter.
SMILES,D1 agonist,GALK inhibitor,D1 antagonist,USP2a inh,Eya2 inh,D1 PAM
COc1cc(C(C(=O)NCC2CCCO2)N(C(=O)Cn2nnc3ccccc32)c2ccc(OC)c(OC)c2)ccc1O (configuration not stated),0,-2%,-80*,1%,1%,-4
O=C1C(Cl)=C(Nc2ccc3cn[nH]c3c2)C(=O)c2ccccc21,10,4%,-74*,-3%,4%,-9
CCCCOC(=O)c1ccc(Nc2nc3ccc(C(=O)c4ccccc4)cc3n3cnnc23)cc1,-1,.,23,.,.,1
CC1CCCC(C)N1C(=O)c1cc2ncc(CCCl)cn2n1 (configuration not stated),3,.,-10,4%,-10%,-2
CN(C)c1ccc(/C=C2\CCC/C(=C\c3ccccc3)C2=O)cc1,91*,-2%,-19,4%,2%,0
O=[N+]([O-])c1cccc(C2CC(c3ccccc3)=NN2c2ccccc2)c1 (configuration not stated),5,-8%,-1,-1%,2%,-3
COc1cc(NC(=O)Cn2nc(C(F)(F)F)c(Br)c2C)cc([N+](=O)[O-])c1,22,2%,-34*,2%,-6%,-2
CCOC(=O)C1=C(N)Oc2c(oc(CO)cc2=O)C1c1ccc(Cl)cc1 (configuration not stated),0,-2%,11,3%,8%,2
Cc1cc(C)cc(-n2c(C)cc(/C=N/NC(=O)c3ccncc3)c2C)c1,6,0%,0,-1%,7%,2
CC(=O)c1cc2c(cc1NC(=O)CSc1nc3ccccc3o1)OCO2,2,0%,-35*,-1%,-22%,7
Cc1cc(C)cc(NC(=O)Cn2nnc(C(=O)Nc3cc(C)cc(C)c3)c2N)c1,1,.,-3,.,.,-1
COc1ccc(CNc2oc(COc3ccc(Cl)cc3)nc2C#N)cc1,4,0%,-30*,1%,0%,-7
COC(=O)C1Cc2c([nH]c3ccccc23)C2(CCN(Cc3ccccc3)CC2)N1 (configuration not stated),58*,-2%,-39*,4%,?,-4
Cc1c(NC(=O)OCCNC(=O)COc2ccc(Cl)cc2Cl)sc(=S)n1C,15,0%,-43*,6%,-5%,-9
C=CCN1c2ccccc2[C@]23C[C@@H](C(=O)OC)N(C(=O)NCCC)C2=NC(C(=O)OC)=C(C(=O)OC)[C@H]13,10,1%,-33*,9%,6%,0
COc1ccc(CCC(C)NCCc2ccc(Cl)cc2Cl)cc1 (configuration not stated),51*,-3%,24,-6%,-13%,-9
COc1ccc(CN2CCN(c3cc(C)nc4c5c(C)cc(C)nc5nn34)CC2)cc1F,1,1%,-38*,-1%,27%,-3
O=C(Nc1ccccc1)c1cccc(N2C(=O)C3C4C=CC(C5CC45)C3C2=O)c1 (configuration not stated),10,5%,-38*,2%,1%,4
Oc1c(C=C2N=c3ccccc3=N2)sc(=S)n1-c1ccccc1,8,-2%,-3,2%,-22%,-6
COCCN(C(=O)c1cccc(N2C(=O)CCC2=O)c1)c1nc(-c2ccc([N+](=O)[O-])cc2)cs1,10,.,-15,-2%,10%,-3
COc1ccc2c(c1)c1c(c(=O)n(Cc3ccccc3)c(=O)n1CC(=O)Nc1c(C)cccc1C)n2C,3,.,-11,.,.,-3
COC(=O)c1ccc(CN2CCC(CO)(Cc3ccccc3Cl)CC2)cc1,4,1%,-2,8%,6%,1
O=C(CSc1nnnn1-c1cccc2c1CCCC2)N1CCCC1,38*,0%,3,1%,-2%,-5
CN1C(=O)Cc2cc([S+](=O)([O-])N3CCN([S+](=O)([O-])c4c(F)cccc4F)CC3)ccc21,3,.,-13,.,.,-7
CC(=O)Nc1ccc(CN2CCCC(C(=O)c3cccc(C(F)(F)F)c3)C2)cc1 (configuration not stated),10,2%,-2,0%,4%,-5
Cc1ccc(C(C)C)c(OCCn2c(=O)oc3ccccc32)c1,37*,-1%,3,-8%,-11%,-4
CCOCCCNC(=O)Cn1cc2c(n1)-c1c(oc(C(=O)N3CCCC3)c1C)CC2,4,.,-32*,.,.,-4
O=C(Nc1cccc2cccnc12)OC(Cl)(Cl)Cl,1,.,-10,.,.,1

# Bioassay records from PubChem.
